Data published in PubChem BioAssay (Tox21).
Records with an inconclusive call do not appear. Activity calls are given as the source filed them. Unless noted, calls follow the shape of the dose curve; as a rule, active = well fitted curve in the direction sought with a large enough effect in the repeat runs; inconclusive = weak or mixed curves; inactive = no such curve, though single readings can be large; an effect the other way counts as inactive or inconclusive.

How the values were obtained:
[1] = qHTS RealTime-Glo MT Cell Viability Assay in HEK293 cells - 0 hour (AID 1224880); also: top concentration of the series differs between compounds; nearly all actives have a fitted effect of over 45% in size
How it was run: (§1)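 HEK293 cells mixed with RealTime-Glo reagents (NanoLuc plus cell-permeant prosubstrate) at 600 cells/well, preincubated 5 h at 37 C/5% CO2, then given 23 nL compound in DMSO. Nonlytic luminescence from viable cells was read at 0, 8, 16, 24, 32 and 40 h.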

[2] = A CellTox Green Cytotoxicity Assay to monitor cytotoxicity in HepG2 cells - 0 hour (AID 1224882); also: nearly all actives have a fitted effect of over 35% in size
How it was run: (§2)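 HepG2 cells were seeded together with the CellTox Green dye at 600 cells/well, left 5 h at 37 C/5% CO2, then given compounds in DMSO. Fluorescence from dye bound to dead-cell DNA was read repeatedly over 40 h of treatment at 37 C.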

[3] = A CellTox Green Cytotoxicity Assay to monitor cytotoxicity in HepG2 cells - 32 hour (AID 1224883); also: nearly all actives have a fitted effect of over 50% in size
How it was run: as §2

[4] = A CellTox Green Cytotoxicity Assay to monitor cytotoxicity in HEK293 cells - 8 hour (AID 1224884); also: nearly all actives have a fitted effect of over 35% in size
How it was run: (§3)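 HEK293 cells premixed with CellTox Green dye were seeded at 600 cells/well and left 5 h at 37 C/5% CO2 before pin transfer of 23 nL compound in DMSO. Fluorescence from dye bound to dead-cell DNA was read during 40 h treatment.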

[5] = qHTS RealTime-Glo MT Cell Viability Assay in HepG2 cells - 16 hour (AID 1224885); also: nearly all actives have a fitted effect of over 50% in size
How it was run: (§4)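 Cells + NanoLuc/prosubstrate dispensed (600 cells/well) → 5 h at 37 C/5% CO2 → compounds in DMSO transferred → 40 h incubation at 37 C, luminescence read at 0, 8, 16, 24, 32, 40 h.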

[6] = qHTS RealTime-Glo MT Cell Viability Assay in HEK293 cells - 24 hour (AID 1224886); also: top concentration of the series differs between compounds; nearly all actives have a fitted effect of over 50% in size
How it was run: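 Tox21 10K qHTS, HEK293, 600 cells/well, RealTime-Glo reagent co-dispensed with cells; 5 h preincubation, compound by pintool, 37 C, luminescence at 0–40 h.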

[7] = qHTS RealTime-Glo MT Cell Viability Assay in HEK293 cells - 8 hour (AID 1224887); also: top concentration of the series differs between compounds; nearly all actives have a fitted effect of over 50% in size
How it was run: as §1

[8] = A CellTox Green Cytotoxicity Assay to monitor cytotoxicity in HEK293 cells - 16 hour (AID 1224888); also: nearly all actives have a fitted effect of over 35% in size
How it was run: as §3

[9] = qHTS RealTime-Glo MT Cell Viability Assay in HepG2 cells - 0 hour (AID 1224889); also: nearly all actives have a fitted effect of over 50% in size
How it was run: as §4

[10] = A CellTox Green Cytotoxicity Assay to monitor cytotoxicity in HepG2 cells - 8 hour (AID 1224890); also: nearly all actives have a fitted effect of over 45% in size
How it was run: as §2

[11] = qHTS assay to identify small molecule antagonists of the estrogen receptor alpha (ER-alpha) signaling pathway using the BG1 cell line in the presence of 0.1 nM 17-beta-estradiol - cell viability counter screen (AID 1259241); also: nearly all actives have a fitted effect of over 40% in size
How it was run: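 Live-cell protease activity (CellTiter-Fluor fluorescence, 30 min) was read in the same wells after VM7Luc4E2 cells had been exposed to compounds with 0.1 nM 17beta-estradiol for 22 hr at 37C.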

[12] = qHTS assay to identify small molecule antagonists of the androgen receptor (AR) signaling pathway using the MDA cell line in the presence of 0.5 nM R1881 - cell viability counter screen (AID 1259242); also: nearly all actives have a fitted effect of over 45% in size
How it was run: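 MDA-kb2 cells (human breast carcinoma, stably carrying MMTV-luciferase reporter) were exposed to compounds with 0.5 nM R1881 (final) for 16 hr at 37C, 0% CO2; viability then read as live-cell protease fluorescence (CellTiter-Fluor, 30 min) in the same wells.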

[13] = target: Estrogen receptor (Homo sapiens) (UniProt P03372); experiment: qHTS assay to identify small molecule antagonists of the estrogen receptor alpha (ER-alpha) signaling pathway using the BG1 cell line in the presence of 0.1 nM 17-beta-estradiol (AID 1259244); also: nearly all actives have a fitted effect of over 50% in size
How it was run: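 VM7Luc4E2 cells (endogenous full-length ER-alpha, stable 4xERE-luciferase) were grown 5 days in phenol red-free medium with charcoal-stripped FBS, then exposed 22 h at 37C to compounds plus 0.1 nM (final) 17beta-estradiol; ONE-Glo luminescence read-out.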

[14] = qHTS assay to identify small molecule HDAC inhibitors (AID 1259364); also: top concentration of the series differs between compounds; nearly all actives have a fitted effect of over 45% in size
How it was run: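 Wild-type HCT-116 cells were plated overnight, exposed to compounds for 2 h at 37 °C, then given HDAC-Glo class I/II luminogenic reagent for 30 min at room temperature before luminescence was read.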

[15] = qHTS assay to identify small molecule HDAC inhibitors - cell viability counter screen (AID 1259365)
How it was run: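 HCT-116 (wild type), 1,500 cells/well, overnight 37C/5% CO2; compound in DMSO 2hr; CellTiter-Glo 30min RT; luminescence read.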

[16] = qHTS assay to identify small molecule agonists of the sonic hedgehog signaling (Shh) pathway - cell viability counter screen (AID 1259366); also: nearly all actives have a fitted effect of over 50% in size
How it was run: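 CellTiter-Fluor fluorescence read-out, 1 hr at 37C, added after 23hr compound exposure. Cells: 3T3 Gli1-Luc, an NIH/3T3 clone with stably integrated Gli1-Luc reporter, plated 4hr before compound.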

[17] = A CellTox Green Cytotoxicity Assay to monitor cytotoxicity in HEK293 cells - 32 hour (AID 1224881); also: nearly all actives have a fitted effect of over 40% in size
How it was run: as §3

[18] = qHTS assay to identify small molecule phospholipidosis (PLD) inducers (AID 1259344; active = well fitted curve in the direction sought with a large enough effect; an effect the other way counts as inactive or inconclusive)
How it was run: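 HepG2 cells, 900/well, treated with compound plus LipidTOX Red for 24 h at 37 C; amiodarone positive and DMSO negative controls. Fixed with paraformaldehyde/Hoechst, then high-content imaging scored LipidTOX pit count and integrated intensity per well and per cell.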

[19] = qHTS assay to identify small molecule antagonists of the sonic hedgehog signaling (Shh) pathway - cell viability counter screen (AID 1259367); also: nearly all actives have a fitted effect of over 55% in size
How it was run: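 NIH/3T3-derived Gli1-Luc reporter cells, 2,000/well, plated 4 hr before compound addition, then stimulated with conditioned medium for 24 hr at 37C. Viability measured in the same wells by CellTiter-Fluor fluorescence, reagent added at 23 hr for 1 hr.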
% is scaled to controls: 0 for no effect and ±100 for the full control effect.

Sequence of Estrogen receptor (Homo sapiens) (P03372 whole entry, looked up): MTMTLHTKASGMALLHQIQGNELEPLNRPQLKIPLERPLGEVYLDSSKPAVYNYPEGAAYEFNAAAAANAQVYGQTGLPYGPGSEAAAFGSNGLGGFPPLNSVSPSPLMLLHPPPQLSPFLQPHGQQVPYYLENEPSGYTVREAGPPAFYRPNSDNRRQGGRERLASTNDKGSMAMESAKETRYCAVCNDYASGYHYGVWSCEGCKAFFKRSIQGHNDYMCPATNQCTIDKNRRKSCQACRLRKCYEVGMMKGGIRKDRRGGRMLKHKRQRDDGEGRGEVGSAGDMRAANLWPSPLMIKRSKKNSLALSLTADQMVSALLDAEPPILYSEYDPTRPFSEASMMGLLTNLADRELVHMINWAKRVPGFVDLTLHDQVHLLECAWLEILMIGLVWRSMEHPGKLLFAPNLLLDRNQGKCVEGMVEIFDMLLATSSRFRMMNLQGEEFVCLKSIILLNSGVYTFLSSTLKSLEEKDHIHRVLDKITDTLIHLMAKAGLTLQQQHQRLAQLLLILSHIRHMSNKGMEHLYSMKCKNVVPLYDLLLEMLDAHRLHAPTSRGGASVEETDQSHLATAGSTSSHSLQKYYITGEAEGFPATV

c1ccc2cnncc2c1
inactive: outcome [1] | Potency [2] | Potency [3] | Potency [4] | outcome [5] | Potency [6] | Potency [7] | Potency [8] | Potency [9] | Potency [10] | outcome [11] | outcome [12] | outcome [13] | Potency [14] | outcome [15] | Potency [16]

COc1cc(C(=O)N2CCOCC2)cc(OC)c1OC
inactive: outcome [1] | Potency [17] | Potency [3] | Potency [4] | outcome [5] | Potency [6] | Potency [7] | Potency [8] | Potency [9] | outcome [11] | outcome [12] | Potency [18] | Potency [14] | outcome [15] | Potency [16] | outcome [19]

O=C(O)c1cccc(C(=O)O)n1
inactive: outcome [1] | Potency [17] | Potency [3] | Potency [4] | outcome [5] | Potency [6] | Potency [7] | Potency [9] | Potency [10] | outcome [11] | outcome [12] | outcome [13] | Potency [14] | outcome [15] | Potency [16]

NS(=O)(=O)c1cc(C2(O)NC(=O)c3ccccc32)ccc1Cl (centres undefined)
inactive: outcome [1] | Potency [2] | Potency [3] | Potency [4] | outcome [5] | Potency [6] | Potency [7] | Potency [8] | Potency [9] | Potency [10] | outcome [11] | outcome [12] | Potency [18] | Potency [14] | outcome [15] | Potency [16] | outcome [19]

O=C(O)c1ccccc1-c1ccc(C(F)(F)F)cc1
inactive: outcome [1] | Potency [2] | Potency [3] | Potency [4] | outcome [5] | Potency [6] | Potency [7] | Potency [8] | Potency [9] | Potency [10] | outcome [11] | outcome [12] | outcome [13] | Potency [18] | Potency [14] | outcome [15] | Potency [16] | outcome [19]

CC(C)(C)N(CCO)CCO
inactive: outcome [1] | Potency [2] | Potency [3] | Potency [4] | outcome [5] | Potency [6] | Potency [7] | Potency [8] | Potency [9] | outcome [11] | outcome [12] | outcome [13] | Potency [14] | outcome [15] | Potency [16] | outcome [19]

CC(CCO)CCCC(C)(C)O (centres undefined)
inactive: outcome [1] | Potency [2] | Potency [3] | Potency [4] | outcome [5] | Potency [6] | Potency [7] | Potency [8] | Potency [9] | outcome [11] | outcome [12] | Potency [14] | outcome [15] | Potency [16] | outcome [19]

NC(=O)c1c(Cl)cccc1Cl
inactive: outcome [1] | Potency [17] | Potency [3] | Potency [4] | outcome [5] | Potency [6] | Potency [7] | Potency [9] | Potency [10] | outcome [11] | outcome [12] | outcome [13] | Potency [14] | outcome [15] | Potency [16]

CCCCCCCCCCCCI
inactive: outcome [1] | Potency [17] | Potency [3] | outcome [5] | Potency [6] | Potency [7] | Potency [8] | Potency [9] | outcome [11] | outcome [12] | Potency [14] | outcome [15] | Potency [16] | outcome [19]

NCCN1CCNC1=O
inactive: outcome [1] | Potency [2] | Potency [3] | Potency [4] | outcome [5] | Potency [6] | Potency [7] | Potency [8] | Potency [9] | Potency [10] | outcome [11] | outcome [12] | outcome [13] | Potency [14] | outcome [15] | Potency [16] | outcome [19]

N#CCN(CC#N)CCN(CC#N)CC#N
inactive: outcome [1] | Potency [2] | Potency [3] | Potency [4] | outcome [5] | Potency [6] | Potency [7] | Potency [8] | Potency [9] | Potency [10] | outcome [11] | outcome [12] | Potency [14] | outcome [15] | Potency [16] | outcome [19]

O=C(O)Cc1cc(I)c(Oc2cc(I)c(O)c(I)c2)c(I)c1
inactive: outcome [1] | Potency [2] | Potency [3] | Potency [4] | outcome [5] | Potency [6] | Potency [7] | Potency [8] | Potency [9] | Potency [10] | outcome [11] | outcome [12] | outcome [13] | Potency [14] | outcome [15] | Potency [16] | outcome [19]

Cc1ccc(N)cc1[N+](=O)[O-]
inactive: outcome [1] | Potency [17] | Potency [3] | Potency [4] | outcome [5] | Potency [6] | Potency [7] | Potency [8] | Potency [9] | Potency [10] | outcome [11] | outcome [12] | Potency [14] | outcome [15] | Potency [16]

CCCCc1ccc(N)cc1
inactive: outcome [1] | Potency [17] | Potency [3] | Potency [4] | outcome [5] | Potency [7] | Potency [9] | Potency [10] | outcome [11] | outcome [12] | outcome [13] | Potency [14] | outcome [15] | Potency [16] | outcome [19]

COC(=O)CCCCCCCCC(=O)OC
inactive: outcome [1] | Potency [2] | Potency [3] | Potency [4] | outcome [5] | Potency [6] | Potency [7] | Potency [8] | Potency [9] | Potency [10] | outcome [11] | outcome [12] | outcome [13] | Potency [14] | outcome [15] | Potency [16]

CCCCCCCCCCCCCCC
inactive: outcome [1] | Potency [3] | Potency [4] | outcome [5] | Potency [6] | Potency [7] | Potency [8] | Potency [9] | Potency [10] | outcome [11] | outcome [12] | Potency [14] | outcome [15] | Potency [16] | outcome [19]

CC(C)c1cccc(O)c1
inactive: outcome [1] | Potency [2] | Potency [4] | outcome [5] | Potency [6] | Potency [7] | Potency [8] | Potency [9] | Potency [10] | outcome [11] | outcome [12] | outcome [13] | Potency [14] | outcome [15] | Potency [16] | outcome [19]

FC(F)(F)C(F)(F)C(F)(F)C(F)(F)C(F)(F)C(F)(F)C(F)(F)C(F)(F)C(F)(F)C(F)(F)F
inactive: activity change, negative = cytotoxicity [1] -21.9% [at 6.97 µM] | cytotoxicity [2] 4.39% [at 6.97 µM] | cytotoxicity increase [3] 1.61% [at 6.97 µM] | cytotoxicity increase [4] 4.13% [at 6.97 µM] | activity change, negative = cytotoxic [5] 3.86% [at 6.97 µM] | activity change, negative = cytotoxicity [6] -12.9% [at 6.97 µM] | activity change, negative = cytotoxicity [7] -20.1% [at 6.97 µM] | activity change, negative = cytotoxicity [9] 12.4% [at 6.97 µM] | cytotoxicity increase [10] -4.05% [at 6.97 µM] | activity change, negative = cytotoxicity [11] -0.635% [at 8.39 µM] | viability change, negative = cytotoxic [12] -3% [at 8.39 µM] | activity change, negative = inhibition [14] -3.49% [at 8.39 µM] | activity change, negative = cytotoxicity [15] 4.94% [at 8.39 µM] | viability change, negative = cytotoxic [16] 2.95% [at 8.39 µM] | viability change, negative = cytotoxic [19] 4.53% [at 8.39 µM]
